# Measured values taken from PubChem BioAssay (Tox21).
# Inconclusive results are not listed. Where a call stands in place of a potency, no number is given. The source made the active and inactive calls. Unless noted, calls come from the whole dose curve; as a rule, active = well fitted curve in the direction sought with a large enough effect in the repeat runs; inconclusive = weak or mixed curves; inactive = no such curve, though single readings can be large; an effect the other way counts as inactive or inconclusive.
# How the values were obtained:
# [1] = qHTS assay for small molecule agonists of the p53 signaling pathway (AID 651631; calls by dose curve; note: nearly all actives have a fitted effect of over 15% in size; note: potency is the fitted concentration of half-maximal effect)
# In short: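 HCT-116 cells carrying a beta-lactamase reporter under p53 response elements were dosed with compound for 16 h at 37 °C. LiveBLAzer B/G FRET substrate was then added for 2 h at room temperature, and fluorescence intensity was read to detect pathway agonism.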
# [2] = qHTS assay for small molecules that induce genotoxicity in human embryonic kidney cells expressing luciferase-tagged ATAD5 (AID 651632); note: nearly all actives have a fitted effect of over 15% in size
# In short: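 Quantitative HTS in HEK293T expressing luciferase-tagged ATAD5, whose levels rise upon DNA damage. Exposure ran 16 hr at 37C and 5% CO2, with luminescence read 30 min after Amplite addition at room temperature.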
# [3] = qHTS assay for small molecule disruptors of the mitochondrial membrane potential (AID 720635); note: potency is the fitted concentration of half-maximal effect
# In short: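 Mitochondrial membrane potential tracked with Mito-MPS dye, red aggregates (ex 540/em 590 nm) against green monomers (ex 490/em 535 nm). Compound treatment 1 hr at 37C, dye 30 min in HepG2.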
# [4] = qHTS assay to test for compound auto fluorescence at 590 nm (red) in HepG2 cells (AID 720674)
# In short: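 1 hr compound incubation on HepG2 cells, 37 C, 5% CO2; plate read ex 540 nm / em 590 nm; intensities reported as Rose Bengal sodium equivalents.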
# [5] = qHTS assay to test for compound auto fluorescence at 535 nm (green) in HepG2 cells (AID 720675)
# [6] = qHTS assay to test for compound auto fluorescence at 460 nm (blue) in HEK293 cells (AID 720678)
# In short: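 Cells were seeded and left to adhere for 4-5 hr at 37C. Compounds were then pin-transferred. After an overnight incubation at 37C under 5% CO2, intrinsic fluorescence at 405/460 nm was measured and referenced to triamterene.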
# [7] = qHTS assay to test for compound auto fluorescence at 590 nm (red) in HEK293 cells (AID 720679)
# In short: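 Each well held 2,000 HEK293 cells in medium containing 10% dialyzed FBS. Following 4-5 hr attachment at 37C, 23 nL test compound or DMSO was added; plates sat overnight, and red fluorescence (540/590nm) was recorded.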
# [8] = qHTS assay for small molecule agonists of the p53 signaling pathway - cell viability (AID 651633; calls by dose curve; note: nearly all actives have a fitted effect of over 30% in size; note: potency is the fitted concentration of half-maximal effect)
# In short: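 Viability counter-read: CellTiter-Glo luminescence (30 min, room temperature) in the same p53RE-bla plates. These plates had been exposed to compounds for 16 h at 37 C.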
# [9] = qHTS assay for small molecules that induce genotoxicity in human embryonic kidney cells expressing luciferase-tagged ATAD5 - cell viability (AID 651634; calls by dose curve; note: nearly all actives have a fitted effect of over 25% in size)
# In short: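 After 15.5 hr incubation with compound at 37C, 5% CO2, HEK293T ATAD5-luciferase cells received CellTiter-Fluor reagent; fluorescence intensity was quantified following 30 min at 37C.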
# [10] = qHTS assay for small molecule disruptors of the mitochondrial membrane potential - cell viability (AID 720634; calls by dose curve;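 note: human HepG2 liver cancer cells; series mostly up to about 83 µM; nearly all actives have a fitted effect of over 20% in size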)
# In short: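 ATP-based luminescent viability readout (CellTiter-Glo, 30 min, room temperature) in HepG2 cells multiplexed with the m-MPI membrane potential dye; compound exposure lasted 1 hr at 37 C.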
SMILES,Potency [1],Potency [2],Potency [3],Potency [4],Potency [5],Potency [6],Potency [7],Potency [8],Potency [9],Potency [10]
CCCCCCCCCCCCCC[n+]1ccc(C)cc1,23.7 µM (active),inactive,13.3 µM (active),inactive,inactive,inactive,inactive,–,–,–
CS(=O)(=O)c1ccc(C2=C(c3ccccc3)C(=O)OC2)cc1,inactive,–,–,inactive,inactive,inactive,inactive,inactive,inactive,inactive
CC(C)c1nc(N(C)S(C)(=O)=O)nc(-c2ccc(F)cc2)c1/C=C/C(O)CC(O)CC(=O)O (stereo unspecified),inactive,–,–,inactive,inactive,inactive,inactive,inactive,inactive,inactive
CCC(=O)O[C@H]1CC[C@H]2[C@@H]3CCc4cc(O)ccc4[C@H]3CC[C@]12C,33.5 µM (active),inactive,11.9 µM (active),inactive,inactive,inactive,inactive,–,inactive,–
O=C(O)c1ccc(NC(=O)[C@H](Cc2ccc(O)cc2)NC(=O)c2ccccc2)cc1,inactive,inactive,inactive,inactive,inactive,inactive,inactive,–,inactive,inactive
CN(CC(=O)N1CCOCC1)Cc1c(Cl)cccc1NC(=O)c1ccccc1,inactive,–,–,inactive,inactive,inactive,inactive,inactive,inactive,inactive
O=C1C(=O)c2ncccc2-c2cccnc21,1.68 µM (active),inactive,26.6 µM (active),inactive,inactive,–,inactive,–,inactive,inactive
CC1(S(=O)(=O)O)CC(=O)c2ccccc2C1=O (stereo unspecified),21.1 µM (active),inactive,–,inactive,inactive,–,inactive,26.6 µM (active),–,inactive
Cc1ccccc1CNc1ncnc2c1ncn2[C@@H]1O[C@H](CO)[C@@H](O)[C@H]1O,inactive,–,inactive,inactive,inactive,inactive,inactive,inactive,inactive,inactive
C#CCOc1ccc2c(C)cc(=O)oc2c1,inactive,–,–,inactive,inactive,inactive,inactive,inactive,inactive,inactive
CC1(C)S[C@@H]2[C@H](NC(=O)C(C(=O)O)c3ccsc3)C(=O)N2[C@H]1C(=O)O (stereo partly specified),inactive,–,–,inactive,inactive,inactive,inactive,inactive,inactive,inactive
COc1ccc(/C=C/C(=O)OCCC(C)C)cc1,inactive,–,inactive,inactive,inactive,inactive,inactive,inactive,inactive,–
O=C(O)COc1ccc(CCNS(=O)(=O)c2ccccc2)s1,–,inactive,inactive,inactive,inactive,inactive,–,inactive,inactive,inactive
FC(F)(F)C(F)(F)C(F)(F)C(F)(F)C(F)(F)C(F)(F)F,–,inactive,inactive,inactive,inactive,inactive,–,inactive,inactive,inactive
CC(Oc1ccccc1)C(=O)N[C@@H]1C(=O)N2[C@@H]1SC(C)(C)[C@@H]2C(=O)O (stereo partly specified),–,inactive,inactive,inactive,inactive,inactive,inactive,inactive,inactive,inactive
C[N@+]12CCCC[C@@H]1CCC(=C(c1cccs1)c1cccs1)C2,–,inactive,inactive,inactive,inactive,inactive,–,inactive,inactive,inactive
O=C1N=C2SCCN2C(=O)C1Cc1ccc(Cl)cc1 (stereo unspecified),inactive,–,–,inactive,inactive,inactive,–,inactive,inactive,–
O=S(=O)(O)CCCS(=O)(=O)O,inactive,–,–,inactive,inactive,inactive,inactive,inactive,inactive,–
CCCCCCCCCCCC(=O)OC[C@@H](O)C1OC[C@H](O)[C@H]1O (stereo partly specified),–,inactive,inactive,inactive,inactive,inactive,inactive,inactive,inactive,inactive
CC(=O)N[C@@H](CC(=O)N[C@@H](CCC(=O)O)C(=O)O)C(=O)O,–,inactive,inactive,inactive,inactive,inactive,inactive,inactive,inactive,inactive
CC(=O)N[C@@H]([C@@H](O)[C@H](O)[C@H](O)CO)[C@@H](O)CC(=O)C(=O)O,–,inactive,inactive,inactive,inactive,inactive,–,inactive,inactive,inactive
O=C(Nc1ccc(O)cc1)c1ccccc1O,inactive,–,5.96 µM (active),inactive,inactive,inactive,inactive,inactive,–,–
Cc1cc(/C=C/c2ccc3cc(N(C)C)ccc3[n+]2C)c(C)n1-c1ccccc1,9.02 µM (active),–,1.43 µM (active),–,inactive,inactive,–,5.07 µM (active),–,inactive
